# Data as given in ChEMBL document CHEMBL1961873, “Compounds: GSK PKIS; Assays: Nanosyn kinase panel” (2012).
# What was measured:
# [1] = target: T1, Inhibitor of nuclear factor kappa-B kinase subunit epsilon (Homo sapiens) (UniProt Q14164); conditions: at 1 µM;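 further: reported values are averaged percent inhibition figures against human IKKε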
# T1 sequence (whole entry): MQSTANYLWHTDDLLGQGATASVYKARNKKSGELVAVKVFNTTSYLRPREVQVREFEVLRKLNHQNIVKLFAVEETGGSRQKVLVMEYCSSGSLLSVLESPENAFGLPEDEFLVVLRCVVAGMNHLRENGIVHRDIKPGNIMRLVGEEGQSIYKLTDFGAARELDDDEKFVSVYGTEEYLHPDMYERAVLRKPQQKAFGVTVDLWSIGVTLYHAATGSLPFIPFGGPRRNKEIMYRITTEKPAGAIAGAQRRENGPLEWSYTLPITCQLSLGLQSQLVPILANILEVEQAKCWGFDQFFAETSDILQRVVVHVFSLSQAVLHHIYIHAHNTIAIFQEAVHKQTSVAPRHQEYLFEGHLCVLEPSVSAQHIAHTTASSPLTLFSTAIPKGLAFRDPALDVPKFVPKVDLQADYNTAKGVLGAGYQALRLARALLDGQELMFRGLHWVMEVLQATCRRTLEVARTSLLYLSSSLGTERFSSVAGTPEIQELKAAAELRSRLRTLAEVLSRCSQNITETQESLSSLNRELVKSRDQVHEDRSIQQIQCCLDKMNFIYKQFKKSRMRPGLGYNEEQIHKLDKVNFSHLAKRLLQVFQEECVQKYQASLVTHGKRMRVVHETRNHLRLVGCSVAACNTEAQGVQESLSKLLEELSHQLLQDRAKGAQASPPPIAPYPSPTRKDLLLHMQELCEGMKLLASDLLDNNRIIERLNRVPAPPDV
# [2] = target: T2, Serine/threonine-protein kinase Nek1 (Homo sapiens) (UniProt Q96PY6); conditions: at 0.1 µM
# T2 sequence (whole entry): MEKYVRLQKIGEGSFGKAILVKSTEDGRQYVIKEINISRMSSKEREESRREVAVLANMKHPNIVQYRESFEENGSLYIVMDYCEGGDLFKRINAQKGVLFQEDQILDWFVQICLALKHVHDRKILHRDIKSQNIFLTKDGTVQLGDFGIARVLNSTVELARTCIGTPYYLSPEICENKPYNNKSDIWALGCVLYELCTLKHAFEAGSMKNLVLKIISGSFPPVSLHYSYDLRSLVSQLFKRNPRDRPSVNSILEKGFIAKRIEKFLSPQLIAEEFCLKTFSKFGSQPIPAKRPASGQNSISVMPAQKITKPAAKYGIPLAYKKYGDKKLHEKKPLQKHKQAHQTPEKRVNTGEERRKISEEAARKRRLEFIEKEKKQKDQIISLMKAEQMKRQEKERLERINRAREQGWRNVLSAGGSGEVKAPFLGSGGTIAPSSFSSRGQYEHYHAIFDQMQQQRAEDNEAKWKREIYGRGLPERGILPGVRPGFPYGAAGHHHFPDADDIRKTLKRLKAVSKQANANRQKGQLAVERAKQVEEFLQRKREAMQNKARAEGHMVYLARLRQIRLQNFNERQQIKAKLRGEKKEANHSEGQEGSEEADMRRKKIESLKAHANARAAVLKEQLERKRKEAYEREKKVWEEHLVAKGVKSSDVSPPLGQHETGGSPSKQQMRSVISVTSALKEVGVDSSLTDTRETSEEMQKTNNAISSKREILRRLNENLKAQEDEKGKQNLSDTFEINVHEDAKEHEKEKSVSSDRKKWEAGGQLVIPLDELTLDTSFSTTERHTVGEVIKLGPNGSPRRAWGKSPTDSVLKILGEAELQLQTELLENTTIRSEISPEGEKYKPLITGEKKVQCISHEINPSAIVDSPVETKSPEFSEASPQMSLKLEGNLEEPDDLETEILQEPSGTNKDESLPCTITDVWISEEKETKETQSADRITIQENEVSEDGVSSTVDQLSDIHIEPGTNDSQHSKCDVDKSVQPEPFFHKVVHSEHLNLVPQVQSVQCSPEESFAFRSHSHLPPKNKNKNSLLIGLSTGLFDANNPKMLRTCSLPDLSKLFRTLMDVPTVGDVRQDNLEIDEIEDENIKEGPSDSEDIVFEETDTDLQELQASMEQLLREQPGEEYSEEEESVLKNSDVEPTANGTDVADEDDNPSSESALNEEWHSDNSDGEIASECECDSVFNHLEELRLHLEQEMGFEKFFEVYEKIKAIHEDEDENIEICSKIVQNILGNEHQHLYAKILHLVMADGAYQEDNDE
# [3] = target: T2, Serine/threonine-protein kinase Nek1 (Homo sapiens); conditions: at 1 µM
# [4] = target: T3, Serine/threonine-protein kinase Nek2 (Homo sapiens) (UniProt P51955); conditions: at 0.1 µM
# T3 sequence (whole entry): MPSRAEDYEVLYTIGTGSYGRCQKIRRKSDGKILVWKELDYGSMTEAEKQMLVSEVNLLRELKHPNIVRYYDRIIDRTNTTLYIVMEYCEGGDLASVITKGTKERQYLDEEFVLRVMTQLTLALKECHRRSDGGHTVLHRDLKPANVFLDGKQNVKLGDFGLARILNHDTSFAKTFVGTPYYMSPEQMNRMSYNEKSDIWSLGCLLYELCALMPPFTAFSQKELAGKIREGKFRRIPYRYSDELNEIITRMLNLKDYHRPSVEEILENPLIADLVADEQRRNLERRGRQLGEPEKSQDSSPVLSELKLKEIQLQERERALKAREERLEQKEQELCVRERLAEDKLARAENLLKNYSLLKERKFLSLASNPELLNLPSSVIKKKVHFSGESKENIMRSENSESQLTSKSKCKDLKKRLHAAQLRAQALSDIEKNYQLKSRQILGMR
# [5] = target: T3, Serine/threonine-protein kinase Nek2 (Homo sapiens); conditions: at 1 µM
# [6] = target: Serine/threonine-protein kinase Nek6 (Homo sapiens) (UniProt Q9HC98); conditions: at 0.1 µM
# [7] = target: Serine/threonine-protein kinase Nek6 (Homo sapiens) (UniProt Q9HC98); conditions: at 1 µM
# [8] = target: Serine/threonine-protein kinase Nek7 (Homo sapiens) (UniProt Q8TDX7); conditions: at 0.1 µM
# [9] = target: Serine/threonine-protein kinase Nek7 (Homo sapiens) (UniProt Q8TDX7); conditions: at 1 µM
# [10] = target: T4, Serine/threonine-protein kinase Nek9 (Homo sapiens) (UniProt Q8TD19); conditions: at 0.1 µM
# T4 sequence (whole entry): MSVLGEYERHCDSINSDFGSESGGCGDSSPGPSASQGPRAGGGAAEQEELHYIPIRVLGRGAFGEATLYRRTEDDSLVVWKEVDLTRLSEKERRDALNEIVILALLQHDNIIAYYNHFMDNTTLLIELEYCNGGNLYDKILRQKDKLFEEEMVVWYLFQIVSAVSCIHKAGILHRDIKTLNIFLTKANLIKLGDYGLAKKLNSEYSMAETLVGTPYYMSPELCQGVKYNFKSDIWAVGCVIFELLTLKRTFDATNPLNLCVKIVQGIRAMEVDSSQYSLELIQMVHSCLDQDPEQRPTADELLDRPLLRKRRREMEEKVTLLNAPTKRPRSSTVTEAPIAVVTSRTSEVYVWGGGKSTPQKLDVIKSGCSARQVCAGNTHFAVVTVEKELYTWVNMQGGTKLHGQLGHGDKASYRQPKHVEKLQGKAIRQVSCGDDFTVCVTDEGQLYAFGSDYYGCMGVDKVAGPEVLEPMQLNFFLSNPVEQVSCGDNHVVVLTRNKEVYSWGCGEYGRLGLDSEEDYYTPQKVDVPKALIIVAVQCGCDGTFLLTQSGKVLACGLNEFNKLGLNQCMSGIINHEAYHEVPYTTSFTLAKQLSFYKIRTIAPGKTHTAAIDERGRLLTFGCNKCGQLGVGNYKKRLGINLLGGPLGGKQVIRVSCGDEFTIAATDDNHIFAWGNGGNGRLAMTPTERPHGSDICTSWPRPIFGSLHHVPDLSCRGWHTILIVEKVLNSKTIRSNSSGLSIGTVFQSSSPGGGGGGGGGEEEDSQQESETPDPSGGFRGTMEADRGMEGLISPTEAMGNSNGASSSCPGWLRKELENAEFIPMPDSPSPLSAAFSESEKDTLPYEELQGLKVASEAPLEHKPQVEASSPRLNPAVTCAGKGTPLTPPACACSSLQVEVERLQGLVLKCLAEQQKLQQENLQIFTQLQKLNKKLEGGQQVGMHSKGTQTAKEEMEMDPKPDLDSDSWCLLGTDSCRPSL
# [11] = target: T4, Serine/threonine-protein kinase Nek9 (Homo sapiens); conditions: at 1 µM
# [12] = target: Serine/threonine-protein kinase PLK1 (Homo sapiens) (UniProt P53350); conditions: at 0.1 µM
# [13] = target: Serine/threonine-protein kinase PLK1 (Homo sapiens) (UniProt P53350); conditions: at 1 µM
# [14] = target: T5, Dual specificity protein kinase TTK (Homo sapiens) (UniProt P33981); conditions: at 0.1 µM
# T5 sequence (whole entry): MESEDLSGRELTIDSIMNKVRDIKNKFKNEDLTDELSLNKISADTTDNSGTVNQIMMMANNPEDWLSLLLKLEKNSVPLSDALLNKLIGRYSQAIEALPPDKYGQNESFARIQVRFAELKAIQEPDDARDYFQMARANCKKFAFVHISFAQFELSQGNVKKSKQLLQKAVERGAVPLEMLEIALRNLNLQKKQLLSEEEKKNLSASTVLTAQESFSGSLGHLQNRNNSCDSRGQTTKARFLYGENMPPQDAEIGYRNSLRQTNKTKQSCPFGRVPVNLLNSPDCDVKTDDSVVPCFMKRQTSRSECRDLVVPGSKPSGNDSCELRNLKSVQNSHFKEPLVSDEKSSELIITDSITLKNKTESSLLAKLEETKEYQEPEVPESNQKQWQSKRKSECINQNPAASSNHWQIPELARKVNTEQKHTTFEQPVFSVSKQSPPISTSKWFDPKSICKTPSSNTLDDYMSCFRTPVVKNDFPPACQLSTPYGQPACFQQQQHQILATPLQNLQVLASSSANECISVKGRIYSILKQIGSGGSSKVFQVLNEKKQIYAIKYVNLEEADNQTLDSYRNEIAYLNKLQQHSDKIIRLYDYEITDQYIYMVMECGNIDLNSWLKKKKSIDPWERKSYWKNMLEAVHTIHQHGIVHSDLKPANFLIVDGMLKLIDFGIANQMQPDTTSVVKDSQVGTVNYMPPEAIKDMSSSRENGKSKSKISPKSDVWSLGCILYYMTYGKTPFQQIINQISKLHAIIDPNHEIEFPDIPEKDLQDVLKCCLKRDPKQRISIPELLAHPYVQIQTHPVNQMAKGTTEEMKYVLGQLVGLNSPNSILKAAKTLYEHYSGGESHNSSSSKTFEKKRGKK
# [15] = test system: T6, Receptor-type tyrosine-protein kinase FLT3 (Homo sapiens), P36888 [D835Y]; conditions: at 1 µM
# T6 sequence (whole entry): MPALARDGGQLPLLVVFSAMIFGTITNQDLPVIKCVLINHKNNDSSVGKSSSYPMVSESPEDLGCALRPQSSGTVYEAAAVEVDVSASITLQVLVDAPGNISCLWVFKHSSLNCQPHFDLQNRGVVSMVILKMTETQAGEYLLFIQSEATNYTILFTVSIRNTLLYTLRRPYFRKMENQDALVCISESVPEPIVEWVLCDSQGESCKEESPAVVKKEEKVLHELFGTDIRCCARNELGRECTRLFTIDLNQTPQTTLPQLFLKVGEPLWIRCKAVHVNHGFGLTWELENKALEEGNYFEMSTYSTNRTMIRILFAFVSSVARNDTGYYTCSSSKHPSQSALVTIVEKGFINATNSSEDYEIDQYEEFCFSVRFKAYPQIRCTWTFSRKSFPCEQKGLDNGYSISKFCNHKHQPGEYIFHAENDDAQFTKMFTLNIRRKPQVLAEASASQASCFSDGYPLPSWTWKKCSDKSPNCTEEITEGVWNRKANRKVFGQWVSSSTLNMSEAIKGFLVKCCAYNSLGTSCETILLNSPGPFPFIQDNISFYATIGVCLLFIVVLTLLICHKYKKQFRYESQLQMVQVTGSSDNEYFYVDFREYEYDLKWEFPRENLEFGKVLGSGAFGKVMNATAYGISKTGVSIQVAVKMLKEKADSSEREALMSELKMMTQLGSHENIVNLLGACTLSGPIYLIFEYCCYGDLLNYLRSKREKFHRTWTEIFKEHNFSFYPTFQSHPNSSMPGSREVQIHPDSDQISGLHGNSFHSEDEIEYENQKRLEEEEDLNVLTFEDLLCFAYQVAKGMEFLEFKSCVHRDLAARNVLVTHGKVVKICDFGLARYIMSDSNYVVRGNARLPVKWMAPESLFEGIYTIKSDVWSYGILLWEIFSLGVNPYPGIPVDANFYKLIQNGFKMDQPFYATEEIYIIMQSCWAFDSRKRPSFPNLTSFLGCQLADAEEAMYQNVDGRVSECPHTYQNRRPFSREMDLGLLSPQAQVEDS
# [16] = target: Vascular endothelial growth factor receptor 3 (Homo sapiens) (UniProt P35916); conditions: at 0.1 µM
# [17] = target: Vascular endothelial growth factor receptor 3 (Homo sapiens) (UniProt P35916); conditions: at 1 µM
# [18] = target: Macrophage colony-stimulating factor 1 receptor (Homo sapiens) (UniProt P07333); conditions: at 0.1 µM
# [19] = target: Macrophage colony-stimulating factor 1 receptor (Homo sapiens) (UniProt P07333); conditions: at 1 µM
# [20] = target: Tyrosine-protein kinase Fyn (Homo sapiens) (UniProt P06241); conditions: at 0.1 µM
# Sequence of Tyrosine-protein kinase Fyn (Homo sapiens) (P06241 2-537 limits assumed): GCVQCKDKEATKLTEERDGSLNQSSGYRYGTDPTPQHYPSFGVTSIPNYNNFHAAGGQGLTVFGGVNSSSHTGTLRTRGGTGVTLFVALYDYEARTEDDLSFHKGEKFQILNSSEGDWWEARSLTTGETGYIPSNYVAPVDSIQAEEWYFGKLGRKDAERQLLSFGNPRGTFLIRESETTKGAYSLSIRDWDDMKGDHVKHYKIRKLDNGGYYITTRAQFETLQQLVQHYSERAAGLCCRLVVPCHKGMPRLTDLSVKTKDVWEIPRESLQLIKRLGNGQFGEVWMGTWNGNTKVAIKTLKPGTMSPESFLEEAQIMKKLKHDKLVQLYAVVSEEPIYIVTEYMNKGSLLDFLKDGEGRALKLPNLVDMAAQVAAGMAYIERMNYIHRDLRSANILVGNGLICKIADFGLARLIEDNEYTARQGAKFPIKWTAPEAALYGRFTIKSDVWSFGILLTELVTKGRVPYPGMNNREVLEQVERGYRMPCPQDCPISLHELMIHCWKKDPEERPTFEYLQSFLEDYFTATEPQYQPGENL
# Sequence of Macrophage colony-stimulating factor 1 receptor (Homo sapiens) (P07333 whole entry): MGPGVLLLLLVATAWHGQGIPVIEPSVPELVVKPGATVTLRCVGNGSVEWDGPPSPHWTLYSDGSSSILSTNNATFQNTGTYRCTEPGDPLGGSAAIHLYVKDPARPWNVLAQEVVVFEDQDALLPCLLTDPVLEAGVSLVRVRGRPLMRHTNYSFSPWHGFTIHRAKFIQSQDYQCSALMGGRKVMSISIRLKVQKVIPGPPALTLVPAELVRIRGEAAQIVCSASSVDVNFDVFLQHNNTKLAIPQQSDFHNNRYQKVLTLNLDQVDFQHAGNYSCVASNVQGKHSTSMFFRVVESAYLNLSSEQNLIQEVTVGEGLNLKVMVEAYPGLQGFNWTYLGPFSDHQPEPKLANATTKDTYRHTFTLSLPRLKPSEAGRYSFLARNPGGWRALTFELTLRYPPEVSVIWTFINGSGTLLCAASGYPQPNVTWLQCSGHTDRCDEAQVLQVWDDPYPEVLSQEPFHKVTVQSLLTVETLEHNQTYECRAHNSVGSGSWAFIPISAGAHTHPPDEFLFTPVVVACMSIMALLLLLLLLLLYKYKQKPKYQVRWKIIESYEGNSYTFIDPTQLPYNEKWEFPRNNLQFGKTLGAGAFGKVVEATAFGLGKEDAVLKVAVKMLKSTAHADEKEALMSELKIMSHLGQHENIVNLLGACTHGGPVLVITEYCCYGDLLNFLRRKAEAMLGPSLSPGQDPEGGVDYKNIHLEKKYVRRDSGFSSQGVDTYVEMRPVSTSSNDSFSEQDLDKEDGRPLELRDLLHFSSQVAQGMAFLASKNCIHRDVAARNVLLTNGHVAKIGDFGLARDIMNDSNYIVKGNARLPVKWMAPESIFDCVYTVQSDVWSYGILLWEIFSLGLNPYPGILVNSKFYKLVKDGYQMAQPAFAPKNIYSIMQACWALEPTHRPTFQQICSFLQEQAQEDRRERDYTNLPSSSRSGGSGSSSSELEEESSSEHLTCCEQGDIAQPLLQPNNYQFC
# Sequence of Serine/threonine-protein kinase Nek7 (Homo sapiens) (Q8TDX7 whole entry, looked up): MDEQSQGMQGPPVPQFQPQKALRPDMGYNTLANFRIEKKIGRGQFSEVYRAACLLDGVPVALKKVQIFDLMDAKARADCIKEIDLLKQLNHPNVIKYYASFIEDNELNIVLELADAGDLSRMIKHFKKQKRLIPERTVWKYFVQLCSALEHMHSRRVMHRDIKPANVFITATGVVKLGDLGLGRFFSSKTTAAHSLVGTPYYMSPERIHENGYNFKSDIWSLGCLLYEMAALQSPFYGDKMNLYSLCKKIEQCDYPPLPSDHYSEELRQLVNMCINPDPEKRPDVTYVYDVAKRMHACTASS
# Sequence of Serine/threonine-protein kinase PLK1 (Homo sapiens) (P53350 whole entry): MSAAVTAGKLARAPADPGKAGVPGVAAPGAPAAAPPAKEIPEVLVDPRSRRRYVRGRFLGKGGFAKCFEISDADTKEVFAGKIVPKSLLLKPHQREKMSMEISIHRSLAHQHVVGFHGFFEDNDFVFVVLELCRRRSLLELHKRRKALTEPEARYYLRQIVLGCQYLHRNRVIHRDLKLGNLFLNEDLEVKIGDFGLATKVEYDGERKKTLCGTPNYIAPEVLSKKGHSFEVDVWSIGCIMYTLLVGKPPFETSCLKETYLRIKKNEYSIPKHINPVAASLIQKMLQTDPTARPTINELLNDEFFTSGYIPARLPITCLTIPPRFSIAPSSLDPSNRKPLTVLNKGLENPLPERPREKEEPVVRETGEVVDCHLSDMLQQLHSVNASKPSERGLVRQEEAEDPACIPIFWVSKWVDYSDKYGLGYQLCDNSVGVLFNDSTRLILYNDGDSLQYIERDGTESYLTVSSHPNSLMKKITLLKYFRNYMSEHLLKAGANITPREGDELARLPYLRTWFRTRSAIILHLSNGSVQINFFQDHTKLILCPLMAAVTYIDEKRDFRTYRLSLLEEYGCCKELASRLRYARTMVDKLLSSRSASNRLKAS
# Sequence of Serine/threonine-protein kinase Nek6 (Homo sapiens) (Q9HC98 whole entry): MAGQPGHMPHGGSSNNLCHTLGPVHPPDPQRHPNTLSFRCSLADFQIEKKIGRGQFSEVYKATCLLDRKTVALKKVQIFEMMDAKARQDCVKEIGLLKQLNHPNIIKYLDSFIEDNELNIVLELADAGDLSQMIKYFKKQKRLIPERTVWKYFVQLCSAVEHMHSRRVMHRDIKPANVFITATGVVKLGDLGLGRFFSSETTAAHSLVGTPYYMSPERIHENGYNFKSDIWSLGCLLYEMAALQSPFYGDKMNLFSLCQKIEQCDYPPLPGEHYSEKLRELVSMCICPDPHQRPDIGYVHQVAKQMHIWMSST
# Sequence of Vascular endothelial growth factor receptor 3 (Homo sapiens) (P35916 whole entry): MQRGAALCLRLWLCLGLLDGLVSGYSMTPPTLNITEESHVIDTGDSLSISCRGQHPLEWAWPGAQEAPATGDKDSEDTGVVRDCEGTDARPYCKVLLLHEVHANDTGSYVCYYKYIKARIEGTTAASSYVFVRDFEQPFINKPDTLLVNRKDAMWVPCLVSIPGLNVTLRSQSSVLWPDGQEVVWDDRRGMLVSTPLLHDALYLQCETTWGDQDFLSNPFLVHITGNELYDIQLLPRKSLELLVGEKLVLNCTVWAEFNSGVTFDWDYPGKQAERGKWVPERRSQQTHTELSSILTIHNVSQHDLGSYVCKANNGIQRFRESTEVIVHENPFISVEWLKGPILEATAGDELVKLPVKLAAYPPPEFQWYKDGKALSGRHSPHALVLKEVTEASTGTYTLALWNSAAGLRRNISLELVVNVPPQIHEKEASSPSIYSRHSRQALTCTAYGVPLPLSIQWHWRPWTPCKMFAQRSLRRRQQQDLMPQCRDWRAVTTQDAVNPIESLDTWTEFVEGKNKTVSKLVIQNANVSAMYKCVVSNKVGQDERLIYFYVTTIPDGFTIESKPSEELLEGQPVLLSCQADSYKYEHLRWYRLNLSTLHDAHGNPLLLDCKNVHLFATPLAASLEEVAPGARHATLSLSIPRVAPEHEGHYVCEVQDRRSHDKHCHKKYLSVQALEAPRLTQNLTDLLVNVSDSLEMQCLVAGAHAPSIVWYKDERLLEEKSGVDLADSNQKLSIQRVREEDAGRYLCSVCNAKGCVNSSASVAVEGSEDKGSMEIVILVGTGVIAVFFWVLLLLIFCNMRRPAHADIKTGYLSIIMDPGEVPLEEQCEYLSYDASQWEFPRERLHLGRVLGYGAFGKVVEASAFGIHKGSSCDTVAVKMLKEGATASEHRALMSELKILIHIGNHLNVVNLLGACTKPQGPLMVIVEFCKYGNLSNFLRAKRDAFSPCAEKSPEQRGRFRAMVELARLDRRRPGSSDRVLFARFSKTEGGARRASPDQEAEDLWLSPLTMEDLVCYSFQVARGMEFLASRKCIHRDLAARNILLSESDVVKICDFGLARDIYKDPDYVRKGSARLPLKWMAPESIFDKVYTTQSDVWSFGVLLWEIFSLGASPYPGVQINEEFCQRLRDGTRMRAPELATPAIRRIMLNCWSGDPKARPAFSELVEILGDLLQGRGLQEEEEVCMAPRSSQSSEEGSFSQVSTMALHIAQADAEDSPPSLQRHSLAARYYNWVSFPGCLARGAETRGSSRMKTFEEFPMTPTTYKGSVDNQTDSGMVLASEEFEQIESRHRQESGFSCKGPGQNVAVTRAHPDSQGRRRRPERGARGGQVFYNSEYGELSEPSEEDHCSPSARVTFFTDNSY
compound,measurement,setting,value
COc1ccc(-c2cc3c(N)ncnc3o2)cc1,inhibition,[1],-1.16%
same,inhibition,[2],0.22%
same,inhibition,[3],3.78%
same,inhibition,[4],-1.56%
same,inhibition,[5],-1.7%
same,inhibition,[6],-0.18%
same,inhibition,[7],-1.06%
same,inhibition,[8],-2.18%
same,inhibition,[9],-0.87%
same,inhibition,[10],4.69%
same,inhibition,[11],2.28%
same,inhibition,[12],-1.11%
same,inhibition,[13],-1.15%
same,inhibition,[14],0.22%
same,inhibition,[15],1.63%
same,inhibition,[16],0.51%
same,inhibition,[17],4.44%
same,inhibition,[18],2.06%
same,inhibition,[19],17.9%
same,inhibition,[20],0.82%
